The panel holds about 83,000 compounds, 20% with a hit somewhere; the sample as a whole holds those more often.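 Step 1: grow cells in 96-well plates. Step 2: add test compound at a single concentration. Step 3: incubate 48 h. Step 4: record percent growth.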 Unmarked numbers belong to inactive results. Calls of active or inactive are those of the source. The calls were made as follows: active = growth percent below 10; inactive = the rest.
Columns and labels:
Test in all cases: NCI-60 one-dose screen, 48 h (100 = growth as untreated, 0 = no growth, -100 = all killed)
Settings in all cases: 10 µM
[1] = test system: NCI-H23 lung
[2] = test system: NCI-H226 lung
[3] = test system: NCI-H322M lung
[4] = test system: HOP-62 NSCLC
[5] = test system: HOP-92 NSCLC
[6] = test system: NCI-H522 lung
[7] = test system: A549/ATCC NSCLC
[8] = test system: 786-0 renal
[9] = test system: COLO 205 colon

Row | Compound | growth [1] | growth [2] | growth [3] | growth [4] | growth [5] | growth [6] | growth [7] | growth [8] | growth [9]
1 | COc1ccc(Cn2cc3c(c2-c2cc(OC)c(OC)c(OC)c2)CCc2cnoc2-3)cc1[N+](=O)[O-] | 26.1% | 47.5% | 26.7% | 56.6% | 64% | 46.2% | 34% | 34.3% | 1.15% (active)
2 | Nc1cc2c(cc1Cl)-c1ccc(Cl)cc1C2=O | 98.3% | 105% | 103% | 90.2% | 78.1% | 90.3% | – | 103% | 95.1%
3 | COc1cccc2c1C(=O)c1c(O)c3c(c(O)c1C2=O)C[C@@](O)(C(=O)COC(=O)c1cccnc1)C[C@@H]3OC1CC(N)C(O)C(C)O1 (stereo partly specified) | -24.7% (active) | -28.5% (active) | -19.5% (active) | -7.51% (active) | -26.3% (active) | -75.6% (active) | – | 3.23% (active) | -68.8% (active)
4 | COC1OC2COC(c3ccccc3)OC2C(=O)C1NC(=O)c1ccccc1 (stereo unspecified) | 100% | 106% | 106% | 86.9% | 79.3% | 95.2% | 105% | 109% | 97.2%
5 | COc1ccc(-n2nnc3c(sc4ccccc43)c2=O)cc1 | 68.5% | 24.7% | 37.7% | -8.23% (active) | -4.08% (active) | 56.6% | 10.8% | 21.4% | 80.7%
6 | O=C(Nc1cccc(F)c1)Nc1cccc(Cl)c1 | 89.8% | 102% | 94.8% | 99.6% | 76.7% | 90.5% | 74.7% | 94.2% | 93.6%
7 | O=S(=O)(NCCO)c1ccc(OCCOc2ccc(S(=O)(=O)NCCO)cc2)cc1 | 96.6% | 91.3% | 90.4% | 90.7% | 81.1% | 91.7% | 95% | 96.9% | 104%
8 | O=C1CC(c2cccc(-c3cccnc3)c2)=Nc2ccc(Br)cc2N1 | 44.4% | 27.8% | 67.2% | 19.7% | 23.5% | 22.5% | 38.1% | 1.54% (active) | 61.1%
9 | CCN(CC)CC(O)CNc1ccnc2cc(Cl)c(Cl)cc12 (stereo unspecified) | 102% | 84.9% | 92.1% | 88.9% | 53.4% | 94.1% | 101% | 86.1% | 78.1%
10 | CCC(CCNc1cc(OC)cc2cccnc12)CN1C(=O)c2ccccc2C1=O (stereo unspecified) | 91.3% | 98.9% | 112% | 102% | 93% | 87.5% | 105% | 104% | 113%
11 | Cc1nc2scc(-c3ccc(Cl)cc3)n2c(=O)c1CCN1CCOCC1 | 101% | 94.6% | 89.7% | 89% | 81.6% | 86.8% | 99.6% | 98.8% | 99.9%
12 | COc1cccc(C(=O)N(c2ccc(F)c(F)c2)C(C(=O)NC(C)(C)C)c2cc3c(C)cc(C)cc3nc2Cl)c1 (stereo unspecified) | 66% | 65.7% | 84.7% | 86.6% | 47% | 61.6% | 52.8% | 76.6% | 70.2%
13 | COc1ccc(Cn2cc3c(c2-c2cc(OC)c(OC)c(OC)c2)CCc2cnoc2-3)cc1N | 15.8% | 12.7% | 14.9% | 47.4% | 80.8% | 32.3% | 28.5% | 15.8% | -29.1% (active)
14 | Cc1cc(C)c2c(Nc3ncnc4c3sc3nc(C)cc(C)c34)n[nH]c2n1 | 98.6% | 93.8% | 111% | 95% | 102% | 96.9% | 102% | 106% | 109%
15 | COC(=O)[C@]12CC[C@@H](C)[C@H](C)[C@@H]1C1=CC[C@@H]3[C@@]4(C)C/C(=N\O)[C@H](O)[C@@]5(C)COC(=C45)C[C@@]3(C)[C@]1(C)CC2 | -75.7% (active) | -76.7% (active) | -77.2% (active) | -96.7% (active) | -79% (active) | -84.7% (active) | -90.6% (active) | -81% (active) | -91.9% (active)
16 | COC(=O)c1cnc2c(c1)Oc1ccccc1-c1ccnn1-2 | 95.8% | 83.9% | 105% | 92.5% | 86.9% | 80.3% | – | 90.6% | 101%
17 | O=C(Nc1cccc([N+](=O)[O-])c1)NN1CCCCCC1 | 105% | 95.7% | 111% | 111% | 80.8% | 90% | 87% | 96.3% | 104%
18 | CCCCc1ccc(NC(=O)N(CCCl)N=O)cc1 | 109% | 91.2% | 96.8% | 90.8% | 105% | 97% | 102% | 94.2% | 101%
19 | O=C/C=C/c1ccc([N+](=O)[O-])cc1Cl | 94% | 108% | 89.1% | 99.9% | 95.1% | 89.5% | 98.7% | 105% | 108%
20 | Cc1nc2cc(-n3c(-c4ccc(F)cc4)nc4ccccc4c3=O)ccc2n1Cc1ccccc1 | 42.1% | 3.55% (active) | 38.2% | 45.1% | -15.6% (active) | 44.5% | -25.4% (active) | 7.98% (active) | 4.23% (active)
21 | COc1ccc(C2C=C(c3ccc(Cl)c(Cl)c3)N=C3SC(C)=CN32)cc1OC (stereo unspecified) | 64% | 79.7% | 71.7% | 82.3% | 47.2% | 57.9% | 58.6% | 78.8% | 72.1%
22 | N=C(N)c1ccc(-c2ccc(-c3ccccc3)s2)s1 | 54.6% | -19.8% (active) | -86.2% (active) | -83.9% (active) | -37.8% (active) | -69.4% (active) | -60.8% (active) | -36.7% (active) | -96.3% (active)
23 | Cc1cc(C)c(C(=O)OC(C)CNC2CCCCC2)c(C)c1 (stereo unspecified) | 94.1% | 99.6% | 95.4% | 85.7% | 51.9% | 99.4% | – | 93.2% | 96.8%
24 | COC(=O)c1cnc2c(c1)Oc1ccc(Cl)cc1-c1cc(C)nn1-2 | 74.5% | 66.3% | 66.9% | 68.3% | 85.6% | 82.3% | 59.2% | 97.5% | 71.5%
25 | CCN(CC)CC(O)Cc1ccc(OC)cc1 (stereo unspecified) | 108% | 99.5% | 121% | 104% | 108% | 97.8% | 104% | 100% | 109%

From PubChem BioAssay (NCI)
